SF-1 inh – blocks the human nuclear receptor SF-1; CHO-K1 Gal4-SF-1 LBD luciferase reporter; inhibition, % at 10 µM; 65,000 compounds, 0.55% hits; AID 525;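 active = inhibition above the mean inhibition of all tested compounds plus 3 SD, cut at about 48% in these data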
Target sequence (Q13285 whole entry, looked up, the tested form may be a part): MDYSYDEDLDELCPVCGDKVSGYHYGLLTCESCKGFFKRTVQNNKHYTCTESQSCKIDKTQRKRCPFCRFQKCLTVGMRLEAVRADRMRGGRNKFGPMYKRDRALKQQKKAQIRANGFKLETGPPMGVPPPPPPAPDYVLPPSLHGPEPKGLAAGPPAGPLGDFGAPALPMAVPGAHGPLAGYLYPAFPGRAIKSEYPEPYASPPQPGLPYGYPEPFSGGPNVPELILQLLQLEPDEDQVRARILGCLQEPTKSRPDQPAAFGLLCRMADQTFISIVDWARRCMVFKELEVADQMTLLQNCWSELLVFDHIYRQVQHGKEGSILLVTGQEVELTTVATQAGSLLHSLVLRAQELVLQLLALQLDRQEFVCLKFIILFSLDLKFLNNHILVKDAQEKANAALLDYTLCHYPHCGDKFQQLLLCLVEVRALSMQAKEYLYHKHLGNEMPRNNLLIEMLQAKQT
Large screens that a line does not name were inactive. This is one part of a sample in which hits are shown more often than they occur.

Cc1cc(N2CCN(c3nnnn3-c3ccccc3)CC2)n2ncnc2n1	none
CC1(C)C2CCC1(C)C(OC(=O)CSc1nc(N)cc(=O)[nH]1)C2 (stereo not drawn)	none
CC1=C(C)CC(C(=O)c2ccccc2)C(C(=O)O)C1 (stereo not drawn)	none
c1ccc(-c2noc(C34CC5CC(CC(C5)C3)C4)n2)nc1	none
CCNc1nc(N)c(C(=O)c2ccc(Cl)s2)s1	none
Cc1ccccc1S(=O)(=O)Cc1ccc(C(=O)N2CCN(c3cccc(C)c3C)CC2)o1	SF-1 inh 82
O=C1c2ccccc2C(=O)C1c1nccc2ccccc12	SF-1 inh 60
Cc1ccc2c(c1)C(N1CCCC1=O)CC(c1ccco1)N2 (stereo not drawn)	none
O=C(NCCCn1ccnc1)C1c2ccccc2Oc2ccccc21	none
COc1cc2c(cc1NC(=O)CSCC(=O)O)oc1ccccc12	none
CCOC(=O)c1cnn(-c2nc(SC)nc3sc4c(c23)CCC4)c1N	none
CCc1ccc(-c2nc(CSCC(=O)N3CCN(c4ncccn4)CC3)c(C)o2)cc1	SF-1 inh 51
C=CCNC(=O)C(C#N)c1nc2ccccc2nc1N1CCN(Cc2ccccc2)CC1 (stereo not drawn)	none
CC1(c2ccccc2)NC(=O)N(CCN2C(=O)c3ccccc3C2=O)C1=O (stereo not drawn)	none
O=C(Cn1cc2c(n1)CCCC2)Nc1cc(-c2cccc(Cl)c2)no1	none
O=C(c1cc2c(=O)oc3ccccc3c2s1)N1CCN(c2ncccn2)CC1	none
CCN1C=CC(=C2C(=O)c3ccccc3C2=O)C=C1	SF-1 inh 80
O=[n+]1c2c(n([O-])c3cc(F)c(F)cc31)CCCC2	none
O=C(NCc1ccc(N2CCCC2=O)cc1)c1cn(Cc2ccccc2)nn1	none
Cc1ccnc(NC(=O)CCCOc2cc(=O)n(C)c3ccccc23)c1	SF-1 inh 59
Cc1cc(C)nc(Nc2nc(=O)c3ccccc3s2)n1	none
CCN1CCc2c(sc3c2c(NCc2ccco2)nc2nnnn23)C1	none
Cc1cc2c(cc1C)NC1(C(=O)Nc3ccccc31)C1=C(CC(C)(C)CC1=O)N2 (stereo not drawn)	none
CC(C)(C)n1ncc2c(=O)n(CC(=O)NCc3ccccc3Cl)cnc21	none
O=C(Nc1cccc(-c2nnc(-c3ccccc3)o2)c1)c1ccc(Br)o1	none
CCOC(=O)C1CCN(c2cc(=O)n(C3CCCCC3)c(=O)[nH]2)CC1	none
Cc1c(Cl)cccc1NC(=O)NC1CCCCC1	none
COCCN(C(=O)Nc1ccccc1)c1ccccc1C	none
Cc1ccc(NC(=O)NC2CCCCC2)cc1Cl	none
COc1ccc(-c2nnc(SCC(=O)c3cc(C)n(Cc4cccs4)c3C)o2)cc1	none
O=c1cc(N2CCN(c3ccccc3)CC2)[nH]c(=O)n1C1CCCCC1	SF-1 inh 52
O=C(C1CC1)N1CCN=C1SCc1cccc(F)c1	none
CCOC(=O)CSc1nc2ccccc2c(=O)n1NC(=O)c1ccccc1	none
CCOC(=O)C1CCCN(C(=O)C2CCN(S(=O)(=O)c3cnc[nH]3)CC2)C1 (stereo not drawn)	none
C=CCn1c(=O)[nH]c2cc(C(=O)N3CCN(c4ccc(C(C)=O)cc4)CC3)ccc2c1=O	none
O=C(c1ccccc1)c1ccccc1C(=O)N1CCOCC1	none
O=c1c2ccccc2nc2sc3ccccc3n12	none
CN(CC(=O)N1CCc2ccccc21)S(=O)(=O)c1cccc2cccnc12	none
Cn1c(NC(=O)c2ccccc2F)cc(=O)n(C)c1=O	none
O=C(Nc1ccccc1)c1cccc(-c2nnc(-c3ccccc3)o2)c1	SF-1 inh 63
CC(C)Cc1cc(C(=O)N2CCN(c3ccc(F)cc3)CC2)no1	none
c1ccc(-c2noc(-c3ccc4c(c3)OCO4)n2)nc1	SF-1 inh 75
O=C(NCC1CCCO1)c1cccc(-n2cnnn2)c1 (stereo not drawn)	none
O=c1c2ccccc2nnn1CSc1ccc2c(c1)OCCO2	none
CC1CCCCN1CCNC(=O)CN1C(=O)COc2ccccc21 (stereo not drawn)	none
CCOC(=O)NCCc1ccc(OC)cc1	none
CCN(CC)c1ccc(NC(=O)c2ccccc2F)cc1	none
CC(=O)N1CCN(c2ccc(Oc3nc(-c4ccccc4)nc4ccccc34)cc2)CC1	none
Cc1nnc(SCC(=O)N2c3ccccc3CC2C)s1 (stereo not drawn)	none
Cc1ccc(Cl)cc1N1CCN(Cc2nc3c(c(=O)[nH]c(=O)n3C)n2Cc2ccccc2F)CC1	none
CC(C)Cn1c(N)c(C(=O)CSc2ccc3c(c2)OCCO3)c(=O)n(C)c1=O	SF-1 inh 69
CN(CC1CCCO1)S(=O)(=O)c1ccc(C(=O)Nc2nc(-c3ccccn3)cs2)cc1 (stereo not drawn)	SF-1 inh 70
O=S(=O)(c1cccc(C(F)(F)F)c1)N1CCC(O)(c2cccnc2)CC1	none
CCCCc1cc(O)c(CCCC)c(O)c1	none
Cc1nn(-c2nc3ccccc3s2)c(N)c1Sc1ccc(F)cc1	none
O=C(c1ccccc1)C(CCC(CN1CCOCC1)C(=O)c1ccccc1)CN1CCOCC1 (stereo not drawn)	SF-1 inh 74
O=C(CCCSc1nc2ccccc2[nH]1)NC1=NCCS1	none
CCO/C=C/C(O)(CNC(=O)COc1ccccc1F)C(F)(F)F (stereo not drawn)	none
c1ccc(CN2CCN(c3ncnc4c3[nH]c3ccccc34)CC2)cc1	SF-1 inh 50
COc1cc(CSc2nnnn2-c2ccc(C)cc2)cc(OC)c1OC	SF-1 inh 62
COC(=O)CSc1nc(C)cc(Oc2ccccc2)n1	none
CC(=O)N=C(N)Sc1nc2ccccc2[nH]1	none
COC(=O)c1nn(-c2ccc(-c3ccccc3)cc2)cc1O	SF-1 inh 56
Cc1cc(C)nc(SCC(=O)N2CCCCC2)n1	none
CCOC(=O)c1ccc(N2CC(O)=C(c3nc4ccccc4c(=O)[nH]3)C2=N)cc1	none
O=c1cc(NCC2CCCO2)[nH]c(=O)n1-c1ccc(Cl)cc1 (stereo not drawn)	none
Cc1cc(C)c(C(=O)CSc2n[nH]c(=O)n2C2CC2)cc1C	none
COc1ccc(-c2nc(CSCC(=O)NCc3ccco3)c(C)o2)cc1	SF-1 inh 69
COC(=O)c1sc(NC(=O)CSc2nnnn2-c2ccc(C)cc2C)nc1C	none
COCCN(CC(=O)NCc1ccccc1)C(=O)CCC(=O)Nc1nccs1	none
Cn1c(SC2=CS(=O)(=O)c3ccccc32)nc2ccccc21	SF-1 inh 68
c1ccc2c(c1)CCN(c1nc3cc4c(cc3s1)OCCO4)C2	SF-1 inh 60
c1ccc2c(-c3nc(-c4ccncc4)no3)cccc2c1	none
CCn1cc(Br)c(C(=O)Nc2cccc(SC)c2)n1	none
CCCCS(=O)(=O)NC1=NCN(CCOC(=O)c2ccccc2)CN1	none
C=C(C)CSc1nnc([C@H](CCSC)NC(=O)OC(C)(C)C)o1	none
COc1ccc(CCNc2oc(COc3ccccc3)nc2C#N)cc1	none
Fc1ccc(Cn2nnnc2CN2CCc3ccccc3C2)cc1	none
O=C(C1CCCCC1)N1CCN(c2ncccn2)CC1	none
C/C=C/c1ccc(OC)c(OC(C)=O)c1	none
Cc1ccc(C)c(S(=O)(=O)Nc2ccc(S(=O)(=O)Nc3onc(C)c3C)cc2)c1	none
CCCCSC1=C(C#N)C(c2ccccc2C)C(C(=O)OCC)C(=O)N1 (stereo not drawn)	none
O=S(=O)(c1ccccc1)N(C1=NCCS1)S(=O)(=O)c1ccccc1	none
Cc1cc(C)n(-c2nc3c(c(=O)[nH]c(=O)n3C)n2CC(C)C)n1	none
O=C(NC(NCc1ccccn1)(C(F)(F)F)C(F)(F)F)c1ccco1	none
COC(=O)c1cc2sc(Cl)cc2n1CC(=O)N1CCCc2ccccc21	none
CC1(C)Cc2c(c(-c3ccccc3)nc(N3CCCC3)c2C(N)=O)CO1	none

High-throughput results deposited in PubChem BioAssay by The Scripps Research Institute Molecular Screening Center.
